Shown are actives, neighbours in structure and some others; about 3.2% of the full set was active somewhere.
HEK293 tox – qHTS of GLP-1 Receptor Inverse Agonists: Cytotox Screen; Potency, µM (top dose mostly 38.3 µM), without a hit: at the highest dose activity change, negative = inhibition, hits mostly inhibitors; 0.13% of 410,000 active; HEK293 cAMP-luciferase reporter cells, luminescence, 24 h;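 also: loss of luciferase light is scored as toxicity; % is scaled to controls: 0 for no effect and ±100 for the full control effect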
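Here, cytotoxicity is scored as loss of luminescence. The MLSMR collection was tested on cells seeded in medium containing 10% Nu serum, with a 24 hr compound exposure preceded by 12 hours of culture.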
GLP1R ag – qHTS of GLP-1 Receptor Agonists; Glucagon-like peptide 1 receptor (Homo sapiens), P43220; HEK293 GLP-1R CRE-luciferase, luminescence, 4-6 h; cells express a hypersensitive GLP-1R form; Potency, µM (titrated, usually from 45.6 µM), inactives show at the highest dose activation, usual class: activators; 0.007% of 380,000 active; also: % of control where 0% means no effect
ClpP mod – qHTS Assay for Activators of ClpP. purified B. subtilis ClpP, FRET peptide cleavage, 20 min. Potency, µM (titrated, usually from 57.5 µM), inactives show top-dose activity change, negative = active. 1.9% of 340,000 active. AID 651965, 2013; active = well fitted falling curve with a large enough effect; inconclusive = small, poorly fitted or top-dose-only effect; inactive = no such curve, though single readings can be large or run the other way; also: the source files actives as falling curves though it sought activators and does not explain the sign; nearly all actives have a fitted effect of over 65% in size
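Buffer: 100 mM Tris/HCl pH8, 100 mM KCl, 0.05% low protease BSA, 2.5% glycerol, 0.01% Tween-20. ClpP 10 microg/mL final; 20 min RT; delta FRET normalized to ADEP and DMSO controls.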
GLP1R inv ag – qHTS of GLP-1 Receptor Inverse Agonists (Inhibition Mode); Glucagon-like peptide 1 receptor (Homo sapiens), P43220; Potency, µM (titrated, usually from 38.3 µM), for the others: at the top dose activity change, negative = inhibition, actives largely listed as inhibitors; HEK293 GLP-1R CRE-luciferase, luminescence, 24 h; GLP-1R form is constitutively active; AID 624417, 2012; 1.6% of 410,000 active; also: % is scaled to controls: 0 for no effect and ±100 for the full control effect; nearly all actives have a fitted effect of over 55% in size
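HEK293 cells stably co-expressing a cAMP-responsive luciferase reporter and constitutively active GLP-1R were seeded, incubated 12 h, then exposed to compounds for 24 h at 37 C. Luminescence was read 12 min after detection reagent; inverse agonists lower signal.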
Numbers without * were called inactive; ? = inconclusive; / = not tested or not shown. Unless noted, calls follow the shape of the dose curve; as a rule, active = well fitted curve in the direction sought with a large enough effect; inconclusive = small, poorly fitted or top-dose-only effect, or another doubt; inactive = no such curve, though single readings can be large; an effect the other way counts as inactive or inconclusive. Potency is read from the fitted curve at half-maximal effect.

SMILES	HEK293 tox	GLP1R ag	ClpP mod	GLP1R inv ag
c1ccc2nc(N3CCCC3)c(N3CCCC3)nc2c1	-2%	6%	-23%	1.8µM*
Cc1nc(SCC(=O)NCC(F)(F)F)c2c(-c3cccs3)csc2n1	-9%	-5%	0%	?
COc1ccc(-c2oc3ncn4nc(-c5ccc(Cl)cc5)nc4c3c2-c2ccc(OC)cc2)cc1	1%	-6%	-7%	-6%
OC1CCN(c2c3c(nc4cc(-c5ccc(Cl)cc5)nn24)CCC3)CC1	-9%	17%	14µM*	12%
CN1CCCN(C(c2ccccc2)c2ccc(Cl)cc2)CC1 (centres undefined)	?	21%	3%	?
CCOc1ccccc1CNC(=O)c1ccc2c(c1)N(Cc1ccc(C)cc1)CCS2	9%	/	4%	?
Cc1nc2ccn(Cc3cccnc3)c(=O)c2cc1C(=O)NCc1ccccc1	-2%	/	?	-37%
OC(CNCC1CCCO1)Cn1c2ccc(Cl)cc2c2cc(Cl)ccc21 (centres undefined)	?	-18%	-5%	?
CCCCNC(=O)c1c(CSc2ccccc2)noc1C(=O)NCc1ccccc1	-33%	-2%	-4%	10µM*
Cc1ccc(C)c(S(=O)(=O)NC(C)C(=O)Nc2ccc(-c3nc4ccccc4s3)cc2)c1 (centres undefined)	-4%	0%	32µM*	-5%
Cc1cc(=O)oc2cc(OCc3ccccc3)ccc12	-1%	3%	-3%	-4%
CCc1ccccc1N(C)C(=O)c1cn(-c2cccc(OC)c2)c(=O)c2ccccc12	40%	/	-22%	?
CCCC(=O)O[C@@H]1C[C@@H](C)N(C(=O)c2ccccc2)c2ccc(C)cc21	-2%	-1%	26%	10µM*
Cc1ccc(NNC(=O)c2cc(C(C)(C)C)nn2Cc2ccccc2)cc1	4%	-1%	-3%	3.2µM*
CCOC(=O)Cc1csc(NC(=O)c2ccc(Cl)s2)n1	0%	-3%	1%	?
COc1ccc(CCC(=O)Nc2ccc(OC)c(S(=O)(=O)N3CCCCC3)c2)cc1OC	-5%	5%	-1%	9%
O=C(CNC1=NCCS1)c1c[nH]c2ccccc12	/	/	-19%	/
COc1ccc(-c2noc(-c3nnn(-c4ccc(C)cc4C)c3C)n2)cc1	-15%	/	-4%	14%
COCCn1nnnc1C(c1cc2cc(C)ccc2[nH]c1=O)N1CCCCCC1 (centres undefined)	18%	-3%	28µM*	49%
O=C(OC(C(=O)Nc1ccc([N+](=O)[O-])cc1Br)c1ccccc1)c1ccccc1 (centres undefined)	-1%	18%	0%	?
COc1cccc(C(=O)NCCSc2c(-c3ccc(F)cc3)[nH]c3ccccc23)c1OC	-12%	/	4%	?
S=C(NCc1ccccc1)Nc1cccc2ccccc12	?	-3%	?	10µM*
CCCCN(CC)CCCNC(=O)Nc1sc2nc3n(c(=O)c2c1C)CCC(C)CC3 (centres undefined)	-5%	/	-7%	10µM*
CC(NC(=O)c1ccccc1O)c1ccccc1 (centres undefined)	11%	0%	16µM*	8%
CC(=O)c1cccc(NC(=O)C2CCN(c3nnc(-n4cccc4)s3)CC2)c1	2%	5%	-2%	-5%
SMILES	HEK293 tox	GLP1R ag	ClpP mod	GLP1R inv ag
C[Si](C)(C)O[Si](C)(C)C	/	11%	/	/
c1csc(-c2cnc3ccccc3n2)c1	0%	2%	6.3µM*	0%
CC(C)c1ccc(Nc2cc(C(=O)NC3CCCCC3)c3ccccc3n2)cc1	2%	/	?	7%
CC(C)(S)C(=O)N[C@H](CS)C(=O)O	/	-1%	/	/
COc1ccc(-c2csc(C(O)c3ccc(F)c(F)c3)n2)cc1 (centres undefined)	-7%	8%	-4%	11µM*
O=c1[nH]c2cc(Cl)ccc2c(O)c1-c1cccc(Oc2ccccc2)c1	-2%	6%	-17%	5%
Cc1ccc(OCC(=O)Nc2cccc(S(=O)(=O)NC3=NCCCCC3)c2)cc1C	16%	-1%	14µM*	-22%
Clc1ccc2[nH]c3c(N4CCC5(CC4)OCCO5)ncnc3c2c1	?	-13%	13µM*	?
CC(=NCCc1c(C)[nH]c2ccc(OC(F)(F)F)cc12)C1=C(O)CC(c2ccccc2)CC1=O (centres undefined)	0%	0%	/	?
CC(C)(C)C(=O)N/C(N)=N/c1nc2ccccc2o1	?	5%	/	11µM*
O=C(Cc1ccccc1)Nc1nnc(-c2cccs2)s1	-7%	0%	20µM*	36%
CC(C)Oc1ccc(CNC(=O)C2CCCN(S(=O)(=O)c3ccc4c(ccn4C)c3)C2)cc1 (centres undefined)	1%	/	0%	-2%
c1ccc2nccnc2c1	/	/	-23%	/
Cc1nc(-c2ccc(S(=O)(=O)Nc3ccc(C#N)cc3)cc2)co1	-8%	-7%	-3%	1%
CCN(CC)C(=O)C1=C(C)N(Cc2ccc(F)cc2)C(=O)C(CC(=O)NC(c2ccccc2)c2ccccc2)C1 (centres undefined)	-27%	4%	2%	11µM*
CN(C)CCNC(=O)c1cccc2nc3cccc(F)c3nc12	-3%	-5%	-4%	6.3µM*
Cc1ccc2nc(SCC(=O)Nc3cc(C(F)(F)F)ccc3N3CCOCC3)[nH]c2c1	?	17%	1%	1.3µM*
CC(C)(C)N(Cc1ccccc1)C(=O)CCc1ccccc1	14%	5%	/	22µM*
COc1ccc(C2CC(=O)c3cc(-c4nc(-c5cccc([N+](=O)[O-])c5)cs4)c(=O)n(-c4ccc(F)cc4)c3C2)cc1 (centres undefined)	1%	/	1%	10%
COc1ccc(CCNc2oc(/C=C/c3cc(OC)c(OC)c(OC)c3)nc2C#N)cc1OC	20%	/	4%	31%
O=C(O)CC(C(=O)O)c1cn(Cc2ccccc2)c2ccccc12 (centres undefined)	-9%	-15%	28µM*	-27%
O=[N+]([O-])c1ccc(NC(=S)N2CCN(c3ccc(F)cc3)CC2)cc1	26%	-27%	18µM*	0%
CCCCN(C)CCNC(=O)c1cc2c(-c3ccccc3F)nn(C)c2s1	-22%	0%	25µM*	10µM*
Cc1nc2ccc(NC(=O)N3CCCCC3)cc2nc1C	15%	7%	14µM*	47%
Cc1cc(Br)ccc1NC(=O)COC(=O)c1ccccc1OCC(=O)N(C)C	/	/	-2%	/
